According to PubChem BioAssay (NCI):
The panel holds about 83,000 compounds, 20% with a hit somewhere; the sample as a whole holds those more often.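 Percent growth is the endpoint: 0 to 100 indicates growth inhibition (40 means 60% inhibition), 0 means no net growth, and negative values indicate cell death.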 Values without a mark were called inactive. Calls of active or inactive are those of the source. Rule for the calls: active = growth percent below 10; inactive = the rest.

Legend:
Test in all cases: NCI-60 one-dose screen, 48 h (100 = growth as untreated, 0 = no growth, -100 = all killed)
Settings in all cases: 10 µM unless noted
NCI/ADR-RES ovarian = test system: NCI/ADR-RES ovarian
T-47D breast = test system: T-47D breast
BT-549 breast = test system: BT-549 breast
MDA-MB-435 melanoma = test system: MDA-MB-435 melanoma
SW-620 colon = test system: SW-620 colon
MCF7 breast = test system: MCF7 breast
HCT-116 colon = test system: HCT-116 colon
HCC-2998 colon = test system: HCC-2998 colon
KM12 colon = test system: KM12 colon

Question: `CC(=O)O[C@H]1CC[C@H]2[C@@H]3CC=C4c5nc(-c6ccccc6)sc5CC[C@]4(C)[C@H]3CC[C@]12C` was tested. Which growth (NCI/ADR-RES ovarian) did it give?
Answer: 71.1%

Question: What about the growth (T-47D breast) of the same molecule?
Answer: 52.4%

Question: What about the growth (BT-549 breast) of the same molecule?
Answer: 64.8%

Question: And the growth (MDA-MB-435 melanoma)?
Answer: 59.2%

Question: And the growth (SW-620 colon)?
Answer: 55%

Question: And the growth (MCF7 breast)?
Answer: 67.7%

Question: What about the growth (HCT-116 colon) of the same molecule?
Answer: 51.2%

Question: And the growth (HCC-2998 colon)?
Answer: 54%

Question: What about the growth (KM12 colon) of the same molecule?
Answer: 42.3%

Question: How did the growth (NCI/ADR-RES ovarian) turn out when `Cc1c2cc(Cl)c3ccccc3c2c[n+]2ccccc12` was run?
Answer: 87.2%

Question: What about the growth (T-47D breast) of the same molecule?
Answer: -27.4% (active)

Question: What about the growth (BT-549 breast) of the same molecule?
Answer: -6.2% (active)

Question: And the growth (MDA-MB-435 melanoma)?
Answer: 64.9%

Question: What about the growth (SW-620 colon) of the same molecule?
Answer: 50.7%

Question: What about the growth (MCF7 breast) of the same molecule?
Answer: 26.4%

Question: And the growth (HCT-116 colon)?
Answer: 48.7%

Question: And the growth (HCC-2998 colon)?
Answer: 15.3%

Question: What about the growth (KM12 colon) of the same molecule?
Answer: 39.7%

Question: With `COc1ccc2c(c1)c(C1(O)CC(CSC#N)OC1=O)cn2C(=O)c1ccc(Cl)cc1` (stereo unspecified) as the molecule, how does the growth (NCI/ADR-RES ovarian) read?
Answer: 92.5%

Question: And the growth (T-47D breast)?
Answer: 100%

Question: And the growth (BT-549 breast)?
Answer: 97.6%

Question: What about the growth (MDA-MB-435 melanoma) of the same molecule?
Answer: 98.9%

Question: And the growth (SW-620 colon)?
Answer: 105%

Question: And the growth (MCF7 breast)?
Answer: 91.6%

Question: And the growth (HCT-116 colon)?
Answer: 97%

Question: And the growth (HCC-2998 colon)?
Answer: 95.1%

Question: What about the growth (KM12 colon) of the same molecule?
Answer: 97.7%

Question: How did the growth (NCI/ADR-RES ovarian) turn out when `CCCCOc1ccc(C(N)Cc2ccccc2)cc1` (stereo unspecified) was run?
Answer: 105%

Question: What about the growth (T-47D breast) of the same molecule?
Answer: 92.5%

Question: What about the growth (BT-549 breast) of the same molecule?
Answer: 101%

Question: What about the growth (MDA-MB-435 melanoma) of the same molecule?
Answer: 43.2%

Question: And the growth (SW-620 colon)?
Answer: 87.5%

Question: What about the growth (MCF7 breast) of the same molecule?
Answer: 81.7%

Question: And the growth (HCT-116 colon)?
Answer: 86.4%

Question: What about the growth (HCC-2998 colon) of the same molecule?
Answer: 29.9%

Question: What about the growth (KM12 colon) of the same molecule?
Answer: 98.5%

Question: How did the growth (NCI/ADR-RES ovarian) turn out when `O=[N+]([O-])c1cc(I)cc([N+](=O)[O-])c1` was run?
Answer: 96.6%

Question: What about the growth (T-47D breast) of the same molecule?
Answer: 95.8%

Question: What about the growth (BT-549 breast) of the same molecule?
Answer: 101%

Question: And the growth (MDA-MB-435 melanoma)?
Answer: 101%

Question: And the growth (SW-620 colon)?
Answer: 106%

Question: What about the growth (MCF7 breast) of the same molecule?
Answer: 80.7%

Question: And the growth (HCT-116 colon)?
Answer: 94.8%

Question: What about the growth (HCC-2998 colon) of the same molecule?
Answer: 104%

Question: What about the growth (KM12 colon) of the same molecule?
Answer: 102%

Question: Which growth (NCI/ADR-RES ovarian) does the source give for `OCCCCCNC1CCCCC1` here?
Answer: 103%

Question: And the growth (T-47D breast)?
Answer: 95.4%

Question: And the growth (BT-549 breast)?
Answer: 105%

Question: What about the growth (MDA-MB-435 melanoma) of the same molecule?
Answer: 104%

Question: And the growth (SW-620 colon)?
Answer: 107%

Question: What about the growth (MCF7 breast) of the same molecule?
Answer: 103%

Question: What about the growth (HCT-116 colon) of the same molecule?
Answer: 94.7%

Question: What about the growth (HCC-2998 colon) of the same molecule?
Answer: 104%

Question: What about the growth (KM12 colon) of the same molecule?
Answer: 111%

Question: How did the growth (NCI/ADR-RES ovarian) turn out when `C=CC[Se]C(=O)c1ccccc1OC(C)=O` was run?
Answer: 0.132% (active)

Question: And the growth (T-47D breast)?
Answer: -9.76% (active)

Question: And the growth (BT-549 breast)?
Answer: 28.9%

Question: And the growth (MDA-MB-435 melanoma)?
Answer: 28.7%

Question: What about the growth (SW-620 colon) of the same molecule?
Answer: 11.1%

Question: And the growth (MCF7 breast)?
Answer: -5.53% (active)

Question: What about the growth (HCT-116 colon) of the same molecule?
Answer: 5.71% (active)

Question: What about the growth (HCC-2998 colon) of the same molecule?
Answer: 6.92% (active)

Question: And the growth (KM12 colon)?
Answer: -24.1% (active)

Question: `C/C=C(\C)C(=O)O[C@@H]1C(O)[C@H]2OC(COC(=O)CCC(=O)CCCCCC[C@H](CCCCC)O[C@@H]3OC(C)[C@H](OC(C)=O)C(O)[C@H]3O2)[C@H]1OC(=O)/C=C/c1ccccc1` (stereo partly specified) was tested. Which growth (NCI/ADR-RES ovarian) did it give?
Answer: 38.5%

Question: And the growth (T-47D breast)?
Answer: -6.33% (active)

Question: What about the growth (BT-549 breast) of the same molecule?
Answer: 22.1%

Question: What about the growth (MDA-MB-435 melanoma) of the same molecule?
Answer: 0.295% (active)

Question: What about the growth (SW-620 colon) of the same molecule?
Answer: 24.6%

Question: And the growth (MCF7 breast)?
Answer: 17.6%

Question: And the growth (HCT-116 colon)?
Answer: 8.86% (active)

Question: And the growth (HCC-2998 colon)?
Answer: 39.3%

Question: And the growth (KM12 colon)?
Answer: 16.4%

Question: With `CC[C@H](C)[C@H](NC(=O)C12C3C4C1C1C2C3C41NC(C)=O)C(=O)N(C)[C@H](C[C@@H](OC(C)=O)c1nc(C(=O)N[C@@H](Cc2ccccc2)C[C@H](C)C(=O)OC)cs1)C(C)C` (stereo partly specified) as the molecule, how does the growth (NCI/ADR-RES ovarian) read?
Answer: 89.7%

Question: And the growth (T-47D breast)?
Answer: 70.1%

Question: What about the growth (BT-549 breast) of the same molecule?
Answer: 5.96% (active)

Question: And the growth (MDA-MB-435 melanoma)?
Answer: -32.9% (active)

Question: And the growth (SW-620 colon)?
Answer: 21%

Question: And the growth (MCF7 breast)?
Answer: 15.2%

Question: What about the growth (HCT-116 colon) of the same molecule?
Answer: 6.15% (active)

Question: And the growth (HCC-2998 colon)?
Answer: 24.1%

Question: And the growth (KM12 colon)?
Answer: 14.8%

Question: Which growth (NCI/ADR-RES ovarian) does the source give for `O=C1C2CC=CCC2C(=O)N1SC(Cl)(Cl)Cl` (stereo unspecified) here?
Answer: 104%

Question: What about the growth (T-47D breast) of the same molecule?
Answer: 46.3%

Question: What about the growth (BT-549 breast) of the same molecule?
Answer: 125%

Question: And the growth (MDA-MB-435 melanoma)?
Answer: 126%

Question: And the growth (SW-620 colon)?
Answer: 8.03% (active)

Question: What about the growth (MCF7 breast) of the same molecule?
Answer: 83.3%

Question: What about the growth (HCT-116 colon) of the same molecule?
Answer: 66.5%

Question: What about the growth (HCC-2998 colon) of the same molecule?
Answer: 105%

Question: And the growth (KM12 colon)?
Answer: 103%

Question: How did the growth (NCI/ADR-RES ovarian) turn out when `COc1cc([C@@H]2c3cc4c(cc3[C@H](OC(C)=O)[C@H]3COC(=O)[C@H]23)OCO4)cc(OC)c1OC` was run?
Answer: 3.8% (active)

Question: What about the growth (T-47D breast) of the same molecule?
Answer: 57.8%

Question: And the growth (BT-549 breast)?
Answer: 31.5%

Question: What about the growth (MDA-MB-435 melanoma) of the same molecule?
Answer: -8.58% (active)

Question: What about the growth (SW-620 colon) of the same molecule?
Answer: 27.3%

Question: And the growth (MCF7 breast)?
Answer: 14.9%

Question: And the growth (HCT-116 colon)?
Answer: 7.01% (active)

Question: And the growth (HCC-2998 colon)?
Answer: 15%

Question: What about the growth (KM12 colon) of the same molecule?
Answer: 17.8%

Question: Which growth (NCI/ADR-RES ovarian) does the source give for `O=NN1CCCc2cccc(O)c21` here?
Answer: 32.5%

Question: And the growth (T-47D breast)?
Answer: 77.2%

Question: And the growth (BT-549 breast)?
Answer: 54.2%

Question: And the growth (MDA-MB-435 melanoma)?
Answer: 52.1%

Question: What about the growth (SW-620 colon) of the same molecule?
Answer: 44.1%

Question: What about the growth (MCF7 breast) of the same molecule?
Answer: 27.2%

Question: And the growth (HCT-116 colon)?
Answer: 21.7%

Question: What about the growth (HCC-2998 colon) of the same molecule?
Answer: 55.7%

Question: What about the growth (KM12 colon) of the same molecule?
Answer: 68.4%

Question: Which results are given for `CCCCCCCC[n+]1ccc2ccccc2c1`?
Answer: growth (NCI/ADR-RES ovarian): 95.6%; growth (T-47D breast): 27.1%; growth (BT-549 breast): 32.3%; growth (MDA-MB-435 melanoma): 46.2%; growth (SW-620 colon): 75.9%; growth (MCF7 breast): 41.1%; growth (HCT-116 colon): 46.5%; growth (HCC-2998 colon): 47.4%; growth (KM12 colon): 46.1%

Question: Which results are given for `CCOC(=O)[C@@H](C)C[C@H](Cc1ccccc1)NC(=O)c1csc([C@@H](C[C@H](C(C)C)N(C)C(=O)[C@@H](NC(=O)[C@H]2C[C@H](O)CCN2C)C(C)C)OC(C)=O)n1`?
Answer: growth (NCI/ADR-RES ovarian): 45.3%; growth (T-47D breast): 79.4%; growth (BT-549 breast): -31.9% (active); growth (MDA-MB-435 melanoma): -40.9% (active); growth (SW-620 colon): 25.1%; growth (MCF7 breast): 20%; growth (HCT-116 colon): -12.6% (active); growth (HCC-2998 colon): 19.6%; growth (KM12 colon): 5.96% (active)
